# Experimental data: the supplement of paper PMC10849652
# About 8,800 targets were measured; listed, in parts, are those with a hit and a random draw of the rest. About 0.5% of all pairs of compound and target were hits. Values without a mark were called inactive.
# Columns and labels:
# Experiment in all cases: log2 fold change, soluble protein after heating vs DMSO (PISA); higher = thermal stabilisation; K562 lysate, 10 uM; active = over 0.2 and 3.5 SD of the protein, either way, in both replicates (recomputed)
# [1] = compound: Cc1cn(-c2cc(NC(=O)c3ccc(C)c(Nc4nccc(-c5cccnc5)n4)c3)cc(C(F)(F)F)c2)cn1 [nilotinib]
# How it was run: (§1)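 Values give the log-two fold change in thermal stability against solvent controls, from duplicates. Crude K562 extract at 1 mg/mL protein, made by dounce homogenisation in PBS pH 7.4 with 1 mM MgCl2, was treated with 10 μM compound for 30 min. After 3 min heating across 48°C-58°C, aliquots were pooled, adjusted to 0.5% NP-40 at 4°C and centrifuged at 21,000xg for 90 min. The supernatant was measured by TMTpro 16plex LC-MS/MS with channel sums equalised.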
# [2] = compound: Cc1nc(Nc2n[nH]c3c2CN(C(=O)N[C@H](CN(C)C)c2ccccc2)C3(C)C)c2sccc2n1
# How it was run: as §1
# [3] = compound: Cc1nc(Nc2ncc(C(=O)Nc3c(C)cccc3Cl)s2)cc(N2CCN(CCO)CC2)n1 [dasatinib]
# How it was run: as §1
# [4] = compound: Cc1ncc(-c2ccnc(Nc3ccc(S(C)(=O)=O)cc3)n2)n1C(C)C
# How it was run: as §1
# [5] = compound: Cn1cc(-c2ccc3c(c2)CCN3C(=O)Cc2cccc(C(F)(F)F)c2)c2c(N)ncnc21
# How it was run: as §1
# [6] = compound: Cn1cc(CNCC2CCN(c3ncc(C(=O)NO)cn3)CC2)c2ccccc21 [quisinostat]
# How it was run: as §1
# [7] = compound: Cn1cncc1[C@@](N)(c1ccc(Cl)cc1)c1ccc2c(c1)c(-c1cccc(Cl)c1)cc(=O)n2C [tipifarnib]
# How it was run: as §1
# [8] = compound: NC(=O)Nc1cc(-c2cccc(F)c2)sc1C(=O)N[C@H]1CCCNC1
# How it was run: as §1
# [9] = compound: NC(=O)c1cnc(N[C@@H]2CCCC[C@@H]2N)nc1Nc1cccc(-n2nccn2)c1
# How it was run: as §1
# [10] = compound: NC1(c2ccc(-c3nc4ccn5c(=O)[nH]nc5c4cc3-c3ccccc3)cc2)CCC1
# How it was run: as §1
# Sequence of UniProt Q05655 (Q05655 whole entry, looked up): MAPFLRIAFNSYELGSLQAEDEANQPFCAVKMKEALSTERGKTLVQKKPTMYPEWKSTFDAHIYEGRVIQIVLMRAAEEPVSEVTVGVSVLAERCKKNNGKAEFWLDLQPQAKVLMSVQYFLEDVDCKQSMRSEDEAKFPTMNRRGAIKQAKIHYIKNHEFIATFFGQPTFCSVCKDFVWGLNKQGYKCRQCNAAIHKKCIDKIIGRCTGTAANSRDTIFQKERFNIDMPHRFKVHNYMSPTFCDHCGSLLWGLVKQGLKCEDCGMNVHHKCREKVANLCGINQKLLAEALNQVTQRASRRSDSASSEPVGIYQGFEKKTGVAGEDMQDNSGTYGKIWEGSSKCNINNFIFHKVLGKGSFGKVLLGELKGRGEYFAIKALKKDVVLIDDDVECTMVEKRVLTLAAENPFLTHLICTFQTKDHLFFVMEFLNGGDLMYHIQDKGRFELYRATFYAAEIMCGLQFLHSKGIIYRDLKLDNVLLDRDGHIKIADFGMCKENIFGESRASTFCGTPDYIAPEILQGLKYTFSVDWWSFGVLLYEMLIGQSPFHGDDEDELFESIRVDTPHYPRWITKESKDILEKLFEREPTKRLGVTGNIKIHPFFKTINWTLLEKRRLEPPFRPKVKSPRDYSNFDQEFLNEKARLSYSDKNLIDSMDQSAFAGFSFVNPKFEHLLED
# Sequence of UniProt Q9H939 (Q9H939 whole entry, looked up): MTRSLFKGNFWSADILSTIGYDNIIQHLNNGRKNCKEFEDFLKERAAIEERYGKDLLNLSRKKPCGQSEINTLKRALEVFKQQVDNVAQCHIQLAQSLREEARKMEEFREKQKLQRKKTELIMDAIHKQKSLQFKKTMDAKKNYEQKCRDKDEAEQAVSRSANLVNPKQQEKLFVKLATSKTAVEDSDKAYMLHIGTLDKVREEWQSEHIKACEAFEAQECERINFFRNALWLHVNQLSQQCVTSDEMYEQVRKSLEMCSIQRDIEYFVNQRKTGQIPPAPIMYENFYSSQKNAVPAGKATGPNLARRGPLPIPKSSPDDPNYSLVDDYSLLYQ
# Sequence of UniProt Q8N8N7 (Q8N8N7 whole entry, looked up): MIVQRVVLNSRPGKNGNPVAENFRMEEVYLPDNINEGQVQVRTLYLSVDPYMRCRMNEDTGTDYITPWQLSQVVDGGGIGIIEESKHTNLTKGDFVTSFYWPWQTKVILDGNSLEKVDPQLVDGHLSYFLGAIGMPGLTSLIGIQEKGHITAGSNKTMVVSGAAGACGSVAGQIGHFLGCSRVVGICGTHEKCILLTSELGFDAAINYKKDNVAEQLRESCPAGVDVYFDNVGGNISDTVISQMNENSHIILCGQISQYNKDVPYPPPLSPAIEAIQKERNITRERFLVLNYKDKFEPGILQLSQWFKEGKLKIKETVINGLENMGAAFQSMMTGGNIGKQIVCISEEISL
# Sequence of UniProt P53609 (P53609 whole entry, looked up): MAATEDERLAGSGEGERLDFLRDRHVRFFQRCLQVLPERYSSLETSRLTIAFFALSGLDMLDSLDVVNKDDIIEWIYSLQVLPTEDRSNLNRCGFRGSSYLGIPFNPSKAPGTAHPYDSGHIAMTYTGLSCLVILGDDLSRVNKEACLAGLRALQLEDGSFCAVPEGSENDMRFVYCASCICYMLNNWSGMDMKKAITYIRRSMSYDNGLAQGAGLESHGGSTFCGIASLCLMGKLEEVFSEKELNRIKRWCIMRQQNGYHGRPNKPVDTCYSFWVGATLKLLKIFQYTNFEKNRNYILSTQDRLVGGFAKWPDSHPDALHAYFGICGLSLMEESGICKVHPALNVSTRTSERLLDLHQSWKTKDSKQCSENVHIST
# Sequence of UniProt Q01813 (Q01813 whole entry, looked up): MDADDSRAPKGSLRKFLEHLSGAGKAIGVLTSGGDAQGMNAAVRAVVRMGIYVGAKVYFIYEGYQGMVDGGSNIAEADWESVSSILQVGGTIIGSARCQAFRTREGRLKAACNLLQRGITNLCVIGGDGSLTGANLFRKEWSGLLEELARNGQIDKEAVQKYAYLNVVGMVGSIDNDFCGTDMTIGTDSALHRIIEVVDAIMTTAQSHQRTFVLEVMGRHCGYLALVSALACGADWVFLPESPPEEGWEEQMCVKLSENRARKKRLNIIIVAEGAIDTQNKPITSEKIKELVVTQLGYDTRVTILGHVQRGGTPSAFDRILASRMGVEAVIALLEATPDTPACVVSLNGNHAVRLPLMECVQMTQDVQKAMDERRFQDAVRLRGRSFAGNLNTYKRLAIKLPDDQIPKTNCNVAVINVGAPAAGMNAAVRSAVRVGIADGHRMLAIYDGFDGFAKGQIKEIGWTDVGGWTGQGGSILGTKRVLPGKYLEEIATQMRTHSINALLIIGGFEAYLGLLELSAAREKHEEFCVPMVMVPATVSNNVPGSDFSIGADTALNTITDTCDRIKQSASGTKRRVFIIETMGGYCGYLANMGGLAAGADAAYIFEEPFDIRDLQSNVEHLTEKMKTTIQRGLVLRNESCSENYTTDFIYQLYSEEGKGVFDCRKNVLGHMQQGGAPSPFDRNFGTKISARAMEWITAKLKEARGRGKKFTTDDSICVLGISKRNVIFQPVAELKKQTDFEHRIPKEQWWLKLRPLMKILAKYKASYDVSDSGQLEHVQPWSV
# Sequence of UniProt Q9BSG0 (Q9BSG0 whole entry, looked up): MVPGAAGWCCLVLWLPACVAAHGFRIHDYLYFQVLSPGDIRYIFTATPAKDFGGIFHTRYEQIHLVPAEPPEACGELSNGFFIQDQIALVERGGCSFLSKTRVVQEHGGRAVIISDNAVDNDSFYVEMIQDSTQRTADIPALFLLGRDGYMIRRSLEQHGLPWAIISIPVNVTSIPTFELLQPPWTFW
# Sequence of UniProt Q10713 (Q10713 whole entry, looked up): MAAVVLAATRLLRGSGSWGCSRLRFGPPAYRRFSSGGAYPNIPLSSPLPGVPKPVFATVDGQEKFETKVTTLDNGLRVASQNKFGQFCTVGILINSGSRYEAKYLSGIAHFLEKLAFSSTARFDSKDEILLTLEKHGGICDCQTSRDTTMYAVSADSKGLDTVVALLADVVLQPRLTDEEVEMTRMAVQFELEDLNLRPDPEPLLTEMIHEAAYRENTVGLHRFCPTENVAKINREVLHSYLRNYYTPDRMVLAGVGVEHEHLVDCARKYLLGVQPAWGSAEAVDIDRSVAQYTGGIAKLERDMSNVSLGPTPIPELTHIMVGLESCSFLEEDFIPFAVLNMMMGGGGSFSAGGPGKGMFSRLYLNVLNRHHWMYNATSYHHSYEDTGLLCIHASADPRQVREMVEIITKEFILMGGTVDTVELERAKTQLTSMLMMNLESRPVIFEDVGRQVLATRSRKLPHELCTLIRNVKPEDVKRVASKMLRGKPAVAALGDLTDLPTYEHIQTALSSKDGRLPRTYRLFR
# Sequence of UniProt Q13362 (Q13362 whole entry, looked up): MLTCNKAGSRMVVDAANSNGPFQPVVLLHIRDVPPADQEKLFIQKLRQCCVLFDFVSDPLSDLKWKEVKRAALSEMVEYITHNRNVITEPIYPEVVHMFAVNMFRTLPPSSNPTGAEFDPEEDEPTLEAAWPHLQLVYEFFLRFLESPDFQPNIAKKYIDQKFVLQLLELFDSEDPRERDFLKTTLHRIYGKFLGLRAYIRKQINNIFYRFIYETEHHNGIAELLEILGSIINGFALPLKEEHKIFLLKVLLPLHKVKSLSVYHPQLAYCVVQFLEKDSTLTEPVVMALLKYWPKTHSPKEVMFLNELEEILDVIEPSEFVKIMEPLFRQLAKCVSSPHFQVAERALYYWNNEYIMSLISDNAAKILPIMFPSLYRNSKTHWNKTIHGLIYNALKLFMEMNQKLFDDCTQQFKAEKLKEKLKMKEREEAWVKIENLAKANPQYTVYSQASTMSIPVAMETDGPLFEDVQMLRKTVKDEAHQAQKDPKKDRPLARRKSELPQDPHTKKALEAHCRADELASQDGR
# Sequence of UniProt Q9Y606 (Q9Y606 whole entry, looked up): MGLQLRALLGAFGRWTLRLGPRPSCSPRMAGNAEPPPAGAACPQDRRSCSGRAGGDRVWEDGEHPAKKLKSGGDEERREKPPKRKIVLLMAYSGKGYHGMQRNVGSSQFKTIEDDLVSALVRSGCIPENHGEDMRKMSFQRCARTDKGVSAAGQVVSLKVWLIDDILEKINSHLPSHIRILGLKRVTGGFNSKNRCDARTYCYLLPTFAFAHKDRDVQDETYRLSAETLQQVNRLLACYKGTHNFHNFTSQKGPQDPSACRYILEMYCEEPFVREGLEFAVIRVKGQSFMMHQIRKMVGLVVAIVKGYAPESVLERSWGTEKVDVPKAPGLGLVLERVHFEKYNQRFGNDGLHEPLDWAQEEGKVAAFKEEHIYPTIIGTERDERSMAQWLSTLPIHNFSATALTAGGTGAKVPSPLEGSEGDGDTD
# Sequence of UniProt P13861 (P13861 whole entry, looked up): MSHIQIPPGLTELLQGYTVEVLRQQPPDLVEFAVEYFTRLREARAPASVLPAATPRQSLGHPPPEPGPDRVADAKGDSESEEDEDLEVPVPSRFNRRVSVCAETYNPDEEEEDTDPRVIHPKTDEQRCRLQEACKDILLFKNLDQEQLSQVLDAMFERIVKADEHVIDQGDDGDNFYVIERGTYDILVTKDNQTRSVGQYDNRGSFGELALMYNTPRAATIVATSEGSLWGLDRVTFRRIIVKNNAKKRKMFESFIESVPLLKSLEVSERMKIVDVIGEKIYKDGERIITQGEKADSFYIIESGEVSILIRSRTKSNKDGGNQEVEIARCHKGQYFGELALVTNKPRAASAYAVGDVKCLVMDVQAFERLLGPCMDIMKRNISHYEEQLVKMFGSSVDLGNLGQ
# Sequence of UniProt Q96C36 (Q96C36 whole entry, looked up): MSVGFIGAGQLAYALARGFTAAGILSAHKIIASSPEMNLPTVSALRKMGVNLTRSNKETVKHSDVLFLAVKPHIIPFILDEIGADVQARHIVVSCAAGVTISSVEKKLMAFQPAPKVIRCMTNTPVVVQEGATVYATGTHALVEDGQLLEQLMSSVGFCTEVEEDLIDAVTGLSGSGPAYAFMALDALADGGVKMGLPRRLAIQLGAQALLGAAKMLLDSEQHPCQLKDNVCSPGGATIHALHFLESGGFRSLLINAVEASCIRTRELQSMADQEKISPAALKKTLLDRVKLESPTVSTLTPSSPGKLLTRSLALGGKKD
Target,log2 fold change [1],log2 fold change [2],log2 fold change [3],log2 fold change [4],log2 fold change [5],log2 fold change [6],log2 fold change [7],log2 fold change [8],log2 fold change [9],log2 fold change [10]
POGK (UniProt Q9P215),-0.04,0.005,-0.068,-0.001,-0.023,-0.086,0.007,0.108,0.008,-0.006
PPP2R5C isoform 5 (UniProt Q13362),0.016,0.003,-0.053,0.022,-0.005,0.016,0.074,0.032,0.059,-0.019
PRMT8 (UniProt Q9NR22),0.007,-0.021,-0.039,-0.01,-0.023,-0.057,0.036,0.034,-0.023,-0.056
PUS1 (UniProt Q9Y606),0.005,-0.042,-0.01,0.01,0.018,-0.058,0.018,0.043,0.036,-0.023
PMPCA (UniProt Q10713),0.005,0.052,0.672 (active),0,-0.017,-0.041,0.187,-0.013,-0.009,0.003
PRMT5 (UniProt O14744),0,0.005,0.094,-0.024,-0.028,-0.027,0,0.035,-0.015,-0.019
PCBP2 (UniProt H3BRU6),0.066,0.04,0.079,0.027,-0.082,-0.119,-0.095,0.042,-0.023,0.084
PI4KB (UniProt Q9UBF8),0.003,0.145,0.002,0.165,0.013,-0.072,-0.024,-0.026,-0.049,-0.014
PRKCD (UniProt Q05655),0.002,0.193,-0.053,0.056,0,0.002,-0.013,-0.013,0.218,0.021
PRRC2A (UniProt P48634),-0.044,0.01,0.004,0.002,-0.003,0.015,-0.036,0.059,-0.011,0.02
PHKB isoform 3 (UniProt Q93100),-0.007,0.121,-0.023,0.001,0.008,-0.063,-0.035,0.28 (active),0.004,-0.058
PGLS (UniProt O95336),0.008,-0.021,0.001,0.168,0.022,0.017,-0.013,-0.017,-0.073,0.014
PRKAR2A (UniProt P13861),-0.036,-0.051,-0.065,-0.016,0.017,0.02,0.025,-0.198,-0.037,-0.011
PGPEP1 (UniProt Q9NXJ5),0.018,0.019,-0.067,0.07,0.011,0.041,-0.006,-0.033,-0.03,0.033
PRADC1 (UniProt Q9BSG0),0.1,-0.1,0.019,-0.047,0.053,-0.007,0.296,-0.031,-0.016,0.013
PRKCB isoform 2 (UniProt P05771),-0.014,0.256 (active),-0.06,-0.093,-0.007,0.017,-0.038,-0.416 (active),0.181,-0.037
PIK3C3 (UniProt Q8NEB9),-0.001,-0.011,-0.05,0.062,-0.025,-0.022,-0.054,0.027,0.04,-0.008
PPP2R5C isoform 4 (UniProt Q13362),-0.012,-0.005,0.031,-0.002,0.017,-0.126,0.021,0.079,-0.013,-0.04
PHOSPHO2 (UniProt Q8TCD6),0.003,-0.013,0.024,0.038,-0.033,0.03,0.068,-0.036,-0.004,0.013
PI4K2B (UniProt Q8TCG2),-0.037,0.021,-0.021,0.069,0.092,0.063,-0.036,0.076,0.689 (active),0.009
PHGDH (UniProt O43175),0.013,-0.025,-0.077,0.005,0.021,-0.032,0.018,-0.032,0.006,0.054
PLIN2 (UniProt Q99541),0.088,-0.012,-0.092,0,0.008,-0.031,-0.153,0.038,-0.003,-0.018
PYCR2 (UniProt Q96C36),0.03,-0.027,0.011,-0.007,-0.005,0.073,-0.015,-0.021,0.007,0.018
PHLDB1 (UniProt Q86UU1),-0.035,-0.012,0.002,-0.006,-0.046,-0.243,-0.003,0.028,-0.036,0.004
PTGR2 (UniProt Q8N8N7),0.024,-0.044,0.012,0.025,0.024,-0.008,0.034,-0.011,-0.002,0.011
PPP3CA isoform 2 (UniProt Q08209),0.241 (active),0.121,0.027,-0.082,-0.03,-0.051,0.037,0.048,-0.005,-0.002
PLK1 (UniProt P53350),0.014,-0.073,-0.004,0.008,-0.015,-0.021,0.032,-0.193,-0.043,0.01
PSTPIP2 (UniProt Q9H939),0.029,0.016,-0.056,0.028,0.023,-0.037,-0.008,0.008,-0.007,0.007
PFKP (UniProt Q01813),0.026,-0.014,0.012,0.003,0.009,0.024,0.016,0,-0.008,-0.004
PGGT1B (UniProt P53609),0.01,-0.005,0.005,-0.03,0.048,0.066,0.208,0.018,-0.037,0.047
